Experimental data reported in PubChem BioAssay (NCATS).
Results filed as inconclusive are left out. The source made the active and inactive calls. Calls come from the whole dose curve; as a rule, active = well fitted cell-killing curve with a large enough effect; inconclusive = small, poorly fitted or top-dose-only effect, or effect the other way; inactive = no such curve, though single readings can be large or run the other way.

experiment: Quantitative High-Throughput drug screen in 47 multiple myeloma cell lines against the NCATS MIPE library collection: KMS21BM_JCRB cell viability assay (AID 1918974); details: ATP luminescence, 48 h; viability: at 45.8 µM
Description: PI: Beverly A. Mock Ph.D.
Laboratory of Cancer Biology and Genetics,
Center for Cancer Research, National Cancer Institute,
National Institute of Health, Bethesda, Maryland
Drug resistance and disease progression are common in multiple myeloma (MM) patients, underscoring the need for new therapeutic combinations. […] We hypothesized that effective combinations would reduce MYC expression and enhance p16 activity. […] These preclinical data identify potentially useful drug combinations for evaluation in drug-resistant MM and reveal potential mechanisms of combined drug sensitivity.
Described herein is the primary MIPE qHTS used to cherrypick compounds. Validated compounds were then further tested for potential synergistic activiy.
[1] Peat TJ, Gaikwad SM, Dubois W, Gyabaah-Kessie N, Zhang S, Gorjifard S, Phyo Z, Andres M, Hughitt VK, Simpson RM, Miller MA, Girvin AT, Taylor A, Williams D, D'Antonio N, Zhang Y, Rajagopalan A, Flietner E, Wilson K, Zhang X, Shinn P, Klumpp-Thomas C, McKnight C, Itkin Z, Chen L, Kazandijian D, Zhang J, Michalowski AM, Simmons JK, Keats J, Thomas CJ, Mock BA. Drug combinations identified by high-throughput screening promote cell cycle transition and upregulate Smad pathways in myeloma. Cancer Lett. 2023 Aug 1;568:216284. doi: 10.1016/j.canlet.2023.216284. Epub 2023 Jun 24. PMID: 37356470; PMCID: PMC10408729.
SEQUENCE No. (e.g., 1, 2, 3, etc.); […] (e.g., Cells, Incubation, Reagent, etc.); VALUE and DESCRIPTION.
1; Cells; 5 uL; white, solid bottom 1536-well Greiner assay plate.
2; Compounds; 23 nL; Kalypsis pin tool (Wako USA) equipped with a 1536-well pin head to transfer to the assay plates.
3; Incubation; 48 hours; 37C incubation.
4; Reagent;5uL; CellTiter Glo (Promega).
5; Detector; 425V; Luminescence; Viewlux PerkinElmer.
NOTES (numbers refer to Sequence numbers above)
1. The cell-based screening methods employed in this study were like those previously published. Briefly, the corresponding myeloma cell lines were screened in 1,536-well plates with 500 cells, 5-uL per well for inhibition of cell viability (assessed by measuring ATP levels with CellTiterGlo).
2. NCATS MIPE 4.0 library of approved and investigational drugs were added using the Kalypsis pin tool. Wells treated with DMSO only for 100% viability and media only wells for 0% viability were used as controls.
3. The assay plates were covered and incubated for 48 hours in a 37C, 5% CO2 incubator with controlled humidity.
4. After 48 hours, CellTilter-GloTM luminescent substrate mix (Promega) reagent was added to the assay plate and plates we incubated for 5 min at room temperature.
5. Signal was measured as median relative luminescence units on a ViewLux (PerkinElmer) multiplate reader.
[1] Heske CM, Davis MI, Baumgart JT, Wilson K, Gormally MV, Chen L, Zhang X, Ceribelli M, Duveau DY, Guha R, Ferrer M, Arnaldez FI, Ji J, Tran HL, Zhang Y, Mendoza A, Helman LJ, Thomas CJ. Matrix Screen Identifies Synergistic Combination of PARP Inhibitors and Nicotinamide Phosphoribosyltransferase (NAMPT) Inhibitors in Ewing Sarcoma. Clin Cancer Res. 2017 Dec 1;23(23):7301-7311. doi: 10.1158/1078-0432.CCR-17-1121. Epub 2017 Sep 12. PMID: 28899971; PMCID: PMC6636827.
Potency is the fitted concentration of half-maximal effect.

| Compound | Potency | viability |
| --- | --- | --- |
| Cc1ncc([N+](=O)[O-])n1CCO | inactive |  |
| CCN(CC)CC#CCOC(=O)C(O)(c1ccccc1)C1CCCCC1 (stereo not given) | 4.69 µM (active) |  |
| CC(C)OC(=O)C(C(=O)OC(C)C)=C1SC=CS1 |  | 403% (active) |
| Nc1ccc(S(=O)(=O)Nc2ccccn2)cc1 | inactive |  |
| CCCCOc1ccc(CC(=O)NO)cc1 | 14.8 µM (active) |  |
| O=c1cc(O)c(Cl)c[nH]1 | 0.743 µM (active) |  |
| NS(=O)(=O)c1cc2c(cc1Cl)NC(C(Cl)Cl)NS2(=O)=O (stereo not given) | inactive |  |
| CCOC(=O)[C@H](CCc1ccccc1)N[C@H]1CCc2ccccc2N(CC(=O)O)C1=O | 9.35 µM (active) |  |
| COC(=O)Nc1nc2ccc(Sc3ccccc3)cc2[nH]1 | 0.59 µM (active) |  |
| COc1cc2c(Nc3ccc(Br)cc3F)ncnc2cc1OCC1CCN(C)CC1 | inactive |  |
| CC(=O)Oc1ccccc1C(=O)Nc1ncc([N+](=O)[O-])s1 | 17.1 µM (active) |  |
| Nc1nc(F)nc2c1ncn2[C@@H]1O[C@H](CO)[C@@H](O)[C@@H]1O | 0.059 µM (active) |  |
| COc1cc([C@@H]2c3cc4c(cc3[C@H](O)[C@H]3COC(=O)[C@H]23)OCO4)cc(OC)c1OC | inactive |  |
| Cc1nnc(NS(=O)(=O)c2ccc(N)cc2)s1 | 0.418 µM (active) |  |
| Cc1noc(NS(=O)(=O)c2ccc(N)cc2)c1C | inactive |  |
| COc1cc(NS(=O)(=O)c2ccc(N)cc2)nc(OC)n1 | inactive |  |
| O=C(O)c1ccc(-n2nc(-c3ccccc3O)nc2-c2ccccc2O)cc1 | 20.9 µM (active) |  |
| CCCCCCNC(=O)n1cc(F)c(=O)[nH]c1=O | 0.332 µM (active) |  |
| CCOC(=O)[C@H](CCc1ccccc1)N[C@H]1CS[C@H](c2cccs2)CN(CC(=O)O)C1=O | 0.132 µM (active) |  |
| COc1ccc2cc3[n+](cc2c1OC)CCc1cc2c(cc1-3)OCO2 | 2.64 µM (active) |  |
| Cc1ccc(S(=O)(=O)N[C@@H](Cc2ccccc2)C(=O)CCl)cc1 | 14.8 µM (active) |  |
| NC(N)=NC(N)=NCCc1ccccc1 | 3.32 µM (active) |  |
| O[C@@H](CNC[C@H](O)[C@H]1CCc2cc(F)ccc2O1)[C@@H]1CCc2cc(F)ccc2O1 | 23.5 µM (active) |  |
| COc1cc2nc(N3CCCN(C)CC3)nc(NC3CCN(Cc4ccccc4)CC3)c2cc1OC | 4.69 µM (active) |  |
| CNNCc1ccc(C(=O)NC(C)C)cc1 | 2.35 µM (active) |  |
| Cc1cc(NS(=O)(=O)c2ccc(N)cc2)no1 | inactive |  |
| CC(C(=O)O)c1ccc2c(c1)CC(=O)c1ccccc1S2 (stereo not given) | 0.264 µM (active) |  |
| CCC(=O)O[C@]1(C(=O)CCl)[C@@H](C)C[C@H]2[C@@H]3CCC4=CC(=O)C=C[C@]4(C)[C@@]3(F)[C@@H](O)C[C@@]21C | inactive |  |
| C1CCC(C(CC2CCCCN2)C2CCCCC2)CC1 (stereo not given) | 11.8 µM (active) |  |
| CCCc1nc(C)c2c(=O)[nH]c(-c3cc(S(=O)(=O)N4CCN(CC)CC4)ccc3OCC)nn12 | 3.72 µM (active) |  |
